From the supplement of paper PMC6897291

Test system: RIVA
Experiment: growth inhibition by drug plus 177Lu-lilotomab satetraxetan (1 - RLU/untreated control) (fraction); higher = stronger inhibition
Conditions: 177Lu-lilotomab satetraxetan 0.5 ug/ml
Procedure: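 RIVA (RI-1) ABC-DLBCL cells were pretreated or not for 18 h with 0.5 ug/ml 177Lu-lilotomab satetraxetan (600 MBq/mg), washed and seeded (3000 cells/well) on 384-well plates pre-printed with the Selleck Cambridge Cancer Compound library. Viability was read by RealTime-Glo luminescence on days 3-6 after seeding. Effect = 1 - RLU/mean RLU of the 48 untreated no-drug control wells per plate; Bliss score = (M-E)/(1-Fa).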

Compound | growth inhibition by drug plus 177Lu-lilotomab satetraxetan (10 nM, time (day): 3) | growth inhibition by drug plus 177Lu-lilotomab satetraxetan (10 nM, time (day): 4) | growth inhibition by drug plus 177Lu-lilotomab satetraxetan (10 nM, time (day): 5) | growth inhibition by drug plus 177Lu-lilotomab satetraxetan (10 nM, time (day): 6) | growth inhibition by drug plus 177Lu-lilotomab satetraxetan (100 nM, time (day): 3) | growth inhibition by drug plus 177Lu-lilotomab satetraxetan (100 nM, time (day): 4) | growth inhibition by drug plus 177Lu-lilotomab satetraxetan (100 nM, time (day): 5) | growth inhibition by drug plus 177Lu-lilotomab satetraxetan (100 nM, time (day): 6)
N.N.[Cl][Pt][Cl] [Cisplatin] | 0.539 | 0.565 | 0.592 | 0.599 | 0.463 | 0.526 | 0.544 | 0.57
CC(C)[C@]12O[C@H]1[C@@H]1O[C@]13[C@]1(O[C@H]1C[C@H]1C4=C(CC[C@@]13C)C(=O)OC4)[C@@H]2O [Triptolide] | 0.648 | 0.885 | 0.928 | 0.948 | 0.941 | 0.967 | 0.979 | 0.984
C[C@]12CCC(=O)C(O)=C1CC[C@@H]1[C@@H]2CC[C@]2(C)C(=O)CC[C@@H]12 [Formestane] | 0.476 | 0.532 | 0.553 | 0.549 | 0.447 | 0.508 | 0.53 | 0.533
CC(O)(CS(=O)(=O)c1ccc(F)cc1)C(=O)Nc1ccc(C#N)c(C(F)(F)F)c1 (stereo not given) [Bicalutamide (Casodex)] | 0.401 | 0.506 | 0.542 | 0.556 | 0.351 | 0.443 | 0.458 | 0.432
Cc1cc2c(C(C)C)c(O)c(O)c(C=O)c2c(O)c1-c1c(C)cc2c(C(C)C)c(O)c(O)c(C=O)c2c1O [Gossypol] | 0.354 | 0.475 | 0.501 | 0.51 | 0.233 | 0.353 | 0.38 | 0.364
